Test results reported in PubChem BioAssay (NCATS).
Records with an inconclusive call do not appear. Activity calls are given as the source filed them. Calls follow the shape of the dose curve; as a rule, active = well fitted inhibition curve with a large enough effect; inconclusive = small, poorly fitted or top-dose-only effect; inactive = flat fitted curve, though single readings scatter.

How the values were obtained:
Assay in all cases: qHTS profiling for inhibitors of Plasmodium falciparum proliferation (AID 504749); also: nearly all actives have a fitted effect of over 60% in size
Settings in all cases: P. falciparum in erythrocytes, SYBR Green DNA, 72 h; series mostly up to 28.7 µM
AA1029 = system: AA1029
How it was run: (§1)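 SYBR Green fluorescence of parasite DNA, read after lysis and overnight dark incubation, measured growth over 72 h in erythrocyte culture at 0.3% parasitemia and 2.5% hematocrit. Data normalised to DMSO and 0.29 uM artemisinin, with plate-drift correction.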

AS120 = system: AS120
How it was run: as §1

ATS189 = system: ATS189
How it was run: as §1

C2A = system: C2A
How it was run: as §1

CP185 = system: CP185
How it was run: as §1

CP192 = system: CP192
How it was run: as §1

CP194 = system: CP194
How it was run: as §1

CP201 = system: CP201
How it was run: as §1

ATS95 = system: ATS95
How it was run: as §1

CP191 = system: CP191
How it was run: as §1

Measured: Potency
Potency is read from the fitted curve at half-maximal effect.

CN(Cc1ccc(C(C)(C)C)cc1)Cc1cccc2ccccc12
inactive: AA1029 | AS120 | ATS189 | C2A | CP185 | CP192 | CP194 | CP201

C#C[C@]1(OC(C)=O)CC[C@H]2[C@@H]3CCC4=C/C(=N/O)CC[C@@H]4[C@H]3CC[C@@]21CC
inactive: AA1029 | AS120 | ATS189 | ATS95 | C2A | CP185 | CP191 | CP194 | CP201

COc1ccc(C(=O)c2ccccc2)c(O)c1
inactive: AA1029 | AS120 | ATS95 | C2A | CP185 | CP192 | CP194 | CP201

CNCCCCOc1ccccc1Cc1ccccc1
inactive: CP192
active: AA1029 5.01 µM

CCNC(=O)/C=C/c1cccc(Br)c1
inactive: AA1029 | AS120 | ATS95 | C2A | CP185 | CP192 | CP194 | CP201

COc1cc(O)c(C(=O)c2ccccc2)cc1S(=O)(=O)O
inactive: AA1029 | AS120 | ATS95 | C2A | CP185 | CP192 | CP194 | CP201

CN1CCc2cccc3c2[C@H]1Cc1ccc(O)c(O)c1-3
active: AA1029 8.91 µM | AS120 7.94 µM | ATS95 8.91 µM

COc1cc(N)c(Cl)cc1C(=O)NC1CCN(Cc2ccccc2)CC1
inactive: AA1029 | AS120 | ATS189 | ATS95 | C2A | CP185 | CP192 | CP194 | CP201

CCCCN=C(N)N=C(N)N
inactive: AA1029 | AS120 | ATS189 | ATS95 | C2A | CP185 | CP191 | CP192 | CP194 | CP201

COc1ccc(-c2cc(C(F)F)nn2-c2ccc(S(N)(=O)=O)cc2)cc1F
inactive: AA1029 | AS120 | ATS189 | ATS95 | C2A | CP185 | CP191 | CP192 | CP194 | CP201

C#C[C@]1(O)CC[C@H]2[C@@H]3CCC4=CC(=O)CC[C@@H]4[C@H]3CC[C@@]21CC
inactive: AA1029 | AS120 | ATS189 | ATS95 | C2A | CP185 | CP191 | CP192 | CP194 | CP201

COc1cc([C@H]2Oc3cc([C@H]4Oc5cc(O)cc(O)c5C(=O)[C@@H]4O)ccc3O[C@@H]2CO)ccc1O
inactive: AA1029 | ATS189 | ATS95 | C2A | CP185 | CP191 | CP192 | CP201

NC(N)=NN=C(/C=C/c1ccc([N+](=O)[O-])o1)/C=C/c1ccc([N+](=O)[O-])o1
active: AA1029 10 µM | AS120 11.2 µM | ATS95 10 µM | C2A 12.6 µM | CP191 10 µM

CCc1oc2ccccc2c1C(=O)c1cc(I)c(O)c(I)c1
inactive: AA1029 | AS120 | ATS189 | ATS95 | C2A | CP185 | CP191 | CP192 | CP194 | CP201

C[N+]1(C)CCC(=C(c2ccccc2)c2ccccc2)CC1
inactive: AA1029 | AS120 | ATS189 | ATS95 | C2A | CP185 | CP194 | CP201

NS(=O)(=O)Cc1noc2ccccc12
inactive: AA1029 | AS120 | ATS189 | ATS95 | C2A | CP185 | CP191 | CP192 | CP194 | CP201

CCCCCCCCCCCCCCCCO
inactive: AA1029 | AS120 | ATS95 | C2A | CP185 | CP191 | CP192 | CP194 | CP201

Oc1ccc(Cl)cc1Cc1cc(Cl)ccc1O
inactive: C2A | CP192 | CP194
active: AA1029 10 µM | AS120 7.08 µM

CN1CCC(OC(c2ccccc2)c2ccccc2)CC1
active: AA1029 2.51 µM
inactive: C2A | CP191 | CP192 | CP201

OC1C(O)C(O)C(O)C(O)C1O (stereo unspecified)
inactive: AA1029 | AS120 | ATS189 | ATS95 | C2A | CP185 | CP191 | CP192 | CP194 | CP201

CC[N+](C)(CC)CCOC(=O)C(O)(c1ccccc1)C1CCCCC1 (stereo unspecified)
inactive: AA1029 | AS120 | ATS189 | ATS95 | C2A | CP191 | CP192 | CP194 | CP201

COc1cc(C)nc(-n2nc(C)cc2OC)n1
inactive: AA1029 | AS120 | ATS189 | ATS95 | C2A | CP185 | CP191 | CP194 | CP201

OCCOCCN1CCN(C2=Nc3ccccc3Sc3ccccc32)CC1
inactive: AA1029 | AS120 | ATS189 | ATS95 | C2A | CP185 | CP191 | CP192 | CP194 | CP201

CN(CCCN1c2ccccc2CCc2ccccc21)CC(=O)c1ccc(Cl)cc1
active: AA1029 7.94 µM | AS120 12.6 µM | ATS95 10 µM
inactive: C2A | CP192 | CP201

NC(=O)c1ccccc1O
inactive: AA1029 | AS120 | ATS189 | ATS95 | C2A | CP185 | CP191 | CP192 | CP194 | CP201

C=C[C@@]1(C)CC(=O)[C@]2(O)[C@@]3(C)[C@@H](O)CCC(C)(C)[C@@H]3[C@H](O)[C@H](OC(C)=O)[C@@]2(C)O1
inactive: AA1029 | AS120 | ATS189 | ATS95 | C2A | CP185 | CP191 | CP192 | CP194 | CP201

CN1CCN(c2cc3c(cc2F)c(=O)c(C(=O)O)cn3-c2ccc(F)cc2)CC1
inactive: AA1029 | ATS189 | ATS95 | C2A | CP185 | CP191 | CP192 | CP201

CC(C)=CCOc1ccc(/C=C/C(=O)c2ccc(OCC=C(C)C)cc2OCC(=O)O)cc1
inactive: AA1029 | AS120 | ATS189 | ATS95 | C2A | CP185 | CP191 | CP192 | CP201

CCCN(CCc1cccs1)[C@H]1CCc2c(O)cccc2C1
active: AA1029 5.01 µM | AS120 7.08 µM | ATS189 7.94 µM | ATS95 7.94 µM | C2A 11.2 µM | CP185 11.2 µM | CP191 10 µM | CP194 13.5 µM

CCOC(=O)Nc1ccc2c(c1)N(C(=O)CCN1CCOCC1)c1ccccc1S2
inactive: AA1029 | AS120 | ATS189 | ATS95 | C2A | CP185 | CP192 | CP194 | CP201

O=C(O)CCNC(=O)c1ccccc1
inactive: AA1029 | AS120 | ATS189 | ATS95 | C2A | CP185 | CP191 | CP194 | CP201

Nc1nc(-c2ccccc2)c(Br)c(=O)[nH]1
inactive: AA1029 | AS120 | ATS189 | ATS95 | C2A | CP185 | CP191 | CP192 | CP194 | CP201

NC(=O)C1(N2CCCCC2)CCN(CCCC(=O)c2ccc(F)cc2)CC1
inactive: AA1029 | AS120 | ATS189 | ATS95 | C2A | CP185 | CP191 | CP192 | CP201

COc1ccc(C(=O)c2ccccc2O)c(O)c1
inactive: AA1029 | ATS189 | ATS95 | C2A | CP185 | CP192 | CP194 | CP201
active: AS120 3.98 µM

O=C(Nc1ncc([N+](=O)[O-])s1)c1cccs1
inactive: AA1029 | AS120 | ATS189 | ATS95 | C2A | CP185 | CP191 | CP192 | CP194 | CP201

COc1ccc(C(Cl)=C(c2ccc(OC)cc2)c2ccc(OC)cc2)cc1
active: AA1029 6.31 µM | AS120 3.55 µM | ATS189 2.82 µM | ATS95 11.2 µM | C2A 3.98 µM | CP191 12.6 µM
inactive: CP192 | CP194 | CP201

CCOC(=O)C(C#N)=C(c1ccccc1)c1ccccc1
inactive: AA1029 | AS120 | ATS189 | ATS95 | C2A | CP185 | CP191 | CP194 | CP201

CC(C)NCC(O)c1ccc2ccccc2c1 (stereo unspecified)
active: AA1029 5.01 µM | AS120 7.94 µM | ATS189 8.91 µM | ATS95 8.91 µM | CP185 8.91 µM | CP191 11.2 µM | CP194 10.7 µM
inactive: CP201

NC1CCN(c2nc3c(cc2F)c(=O)c(C(=O)O)cn3-c2ccc(F)cc2F)C1 (stereo unspecified)
inactive: ATS189 | CP192

CCOCCn1c(N2CCCN(C)CC2)nc2ccccc21
inactive: AS120 | ATS95 | C2A | CP185 | CP191 | CP192 | CP201

Cc1ccc2c(Br)cc(Br)c(O)c2n1
active: AS120 8.91 µM | CP185 10 µM | CP194 13.5 µM

OC(C#CCN1CCCC1)(c1ccccc1)c1ccccc1
inactive: C2A | CP191 | CP201

CO[C@]12C[C@@H](COC(=O)c3cncc(Br)c3)CN(C)[C@@H]1Cc1cn(C)c3cccc2c13
inactive: CP185 | CP192 | CP194 | CP201

CCCCCCCCCCCCOCCOCCOCCOCCOCCOCCOCCOCCOCCO
inactive: AA1029 | CP192 | CP194 | CP201

CCN(CC)CCOc1ccccc1C(=O)CCc1ccccc1
inactive: C2A | CP191 | CP192

Cc1ccc(-c2ncc(Cl)cc2-c2ccc(S(C)(=O)=O)cc2)cn1
inactive: CP192 | CP194 | CP201

O=C(CN1CCN(Cc2ccc3c(c2)OCO3)CC1)N1c2ccccc2Sc2ccccc21
active: AS120 10 µM | ATS189 8.91 µM | C2A 11.2 µM
inactive: CP192 | CP201

CN(C)CCN1C(=O)c2ccccc2N(C)c2ccccc21
inactive: C2A
